Measurements as given in the supplement of paper PMC11732987, “Enantioselective OTUD7B fragment discovery through chemoproteomics screening and high-throughput optimisation” (Communications Chemistry, 2025).

Columns and labels:
Assay in all cases: log2 ratio of Biotin-Ahx-Ub-VS probe labelling (fragment/DMSO); higher = less target engagement (more negative = stronger competition), active = hit call of the paper (q ≤ 0.05, log2 ratio ≤ -1)
Details in all cases: compound concentration: 200 uM; treatment time: 3 h
[1] = biological target: USP34 (UniProt Q70CQ2)
Method in brief: (§1)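 HEK293T lysate in Tris/CHAPS/IGEPAL buffer with protease inhibitors (495 µg per sample) was given fragment at 200 µM or vehicle for 3 h, in triplicate. It then received Biotin-Ahx-Ub-VS at 0.5 µM final for 1 h. Labelled DUBs were NeutrAvidin-enriched, digested with LysC and trypsin, and run by diaPASEF LC-MS/MS. Values are average log2 fragment/vehicle ratios by unpaired t-test on global-median-normalised Spectronaut quantities of proteins with ≥2 unique peptides.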

[2] = biological target: T1, USP36 (UniProt Q9P275)
T1 sequence (whole entry): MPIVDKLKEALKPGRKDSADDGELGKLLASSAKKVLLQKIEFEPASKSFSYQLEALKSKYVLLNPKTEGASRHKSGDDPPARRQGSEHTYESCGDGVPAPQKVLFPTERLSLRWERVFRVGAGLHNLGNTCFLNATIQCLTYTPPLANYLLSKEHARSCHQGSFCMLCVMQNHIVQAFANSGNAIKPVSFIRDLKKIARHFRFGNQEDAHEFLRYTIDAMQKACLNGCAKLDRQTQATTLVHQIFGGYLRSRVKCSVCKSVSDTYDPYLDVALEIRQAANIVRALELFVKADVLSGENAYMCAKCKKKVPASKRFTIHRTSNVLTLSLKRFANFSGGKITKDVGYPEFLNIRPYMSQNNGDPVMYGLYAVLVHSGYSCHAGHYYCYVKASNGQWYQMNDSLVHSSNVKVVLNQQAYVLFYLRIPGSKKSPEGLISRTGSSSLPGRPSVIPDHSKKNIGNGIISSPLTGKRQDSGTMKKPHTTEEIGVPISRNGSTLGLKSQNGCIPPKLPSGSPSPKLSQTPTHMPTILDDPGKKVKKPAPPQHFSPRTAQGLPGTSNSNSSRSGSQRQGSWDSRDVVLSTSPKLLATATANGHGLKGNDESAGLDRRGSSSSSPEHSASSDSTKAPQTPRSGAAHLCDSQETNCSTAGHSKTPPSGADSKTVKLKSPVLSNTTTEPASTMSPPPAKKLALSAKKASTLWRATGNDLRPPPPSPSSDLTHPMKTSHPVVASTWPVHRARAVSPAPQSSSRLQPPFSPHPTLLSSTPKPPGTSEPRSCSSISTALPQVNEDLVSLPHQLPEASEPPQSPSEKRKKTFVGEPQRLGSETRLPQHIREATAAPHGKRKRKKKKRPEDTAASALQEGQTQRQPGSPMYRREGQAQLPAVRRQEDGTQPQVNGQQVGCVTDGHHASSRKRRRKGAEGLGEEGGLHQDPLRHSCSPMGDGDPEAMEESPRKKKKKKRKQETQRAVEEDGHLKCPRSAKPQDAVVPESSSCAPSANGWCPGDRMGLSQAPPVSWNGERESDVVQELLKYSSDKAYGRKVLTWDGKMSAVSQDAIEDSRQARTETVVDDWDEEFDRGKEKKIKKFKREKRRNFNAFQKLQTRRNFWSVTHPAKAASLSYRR
Method in brief: as §1

[3] = biological target: T2, USP38 (UniProt Q8NB14)
T2 sequence (whole entry): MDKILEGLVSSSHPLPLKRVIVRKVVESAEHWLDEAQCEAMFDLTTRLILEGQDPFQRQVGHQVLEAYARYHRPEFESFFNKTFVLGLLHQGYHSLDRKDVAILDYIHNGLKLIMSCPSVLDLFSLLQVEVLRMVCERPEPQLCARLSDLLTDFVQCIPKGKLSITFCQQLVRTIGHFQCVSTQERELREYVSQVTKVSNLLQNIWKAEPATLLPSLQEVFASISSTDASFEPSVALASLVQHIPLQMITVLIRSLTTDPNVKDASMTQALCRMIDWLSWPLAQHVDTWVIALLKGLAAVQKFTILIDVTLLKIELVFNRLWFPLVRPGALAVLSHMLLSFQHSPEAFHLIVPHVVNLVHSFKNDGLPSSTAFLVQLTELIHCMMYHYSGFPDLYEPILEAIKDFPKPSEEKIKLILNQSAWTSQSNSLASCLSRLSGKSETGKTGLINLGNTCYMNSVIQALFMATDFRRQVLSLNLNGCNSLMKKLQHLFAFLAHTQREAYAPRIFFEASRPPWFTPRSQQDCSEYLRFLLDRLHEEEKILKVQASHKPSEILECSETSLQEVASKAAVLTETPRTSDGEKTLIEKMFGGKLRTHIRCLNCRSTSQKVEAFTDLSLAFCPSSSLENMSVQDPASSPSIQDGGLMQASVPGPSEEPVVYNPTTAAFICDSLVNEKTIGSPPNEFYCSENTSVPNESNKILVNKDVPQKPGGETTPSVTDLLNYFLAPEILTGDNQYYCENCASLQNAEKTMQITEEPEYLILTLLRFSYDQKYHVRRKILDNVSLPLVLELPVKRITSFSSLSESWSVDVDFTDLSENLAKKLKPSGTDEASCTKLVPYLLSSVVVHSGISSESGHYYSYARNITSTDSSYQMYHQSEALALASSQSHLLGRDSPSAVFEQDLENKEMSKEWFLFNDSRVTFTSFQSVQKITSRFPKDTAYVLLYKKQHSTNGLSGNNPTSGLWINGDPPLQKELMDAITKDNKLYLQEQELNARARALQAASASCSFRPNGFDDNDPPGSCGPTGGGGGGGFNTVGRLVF
Method in brief: as §1

[4] = biological target: T3, USP39 (UniProt Q53GS9)
T3 sequence (whole entry): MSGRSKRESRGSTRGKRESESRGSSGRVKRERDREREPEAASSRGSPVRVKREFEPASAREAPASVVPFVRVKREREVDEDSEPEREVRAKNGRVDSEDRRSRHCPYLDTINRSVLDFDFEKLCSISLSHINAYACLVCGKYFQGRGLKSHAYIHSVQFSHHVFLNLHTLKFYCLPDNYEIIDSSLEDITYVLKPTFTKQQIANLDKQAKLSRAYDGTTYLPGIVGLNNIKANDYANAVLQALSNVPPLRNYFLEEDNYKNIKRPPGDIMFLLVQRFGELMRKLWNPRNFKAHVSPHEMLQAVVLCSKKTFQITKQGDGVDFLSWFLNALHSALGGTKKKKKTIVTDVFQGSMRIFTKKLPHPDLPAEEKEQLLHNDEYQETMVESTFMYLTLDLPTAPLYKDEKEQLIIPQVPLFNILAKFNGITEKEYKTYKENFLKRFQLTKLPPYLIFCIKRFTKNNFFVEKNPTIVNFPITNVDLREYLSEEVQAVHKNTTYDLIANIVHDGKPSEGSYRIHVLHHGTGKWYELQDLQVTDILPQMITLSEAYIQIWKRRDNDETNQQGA
Method in brief: as §1

[5] = biological target: T4, USP4 (UniProt Q13107)
T4 sequence (whole entry): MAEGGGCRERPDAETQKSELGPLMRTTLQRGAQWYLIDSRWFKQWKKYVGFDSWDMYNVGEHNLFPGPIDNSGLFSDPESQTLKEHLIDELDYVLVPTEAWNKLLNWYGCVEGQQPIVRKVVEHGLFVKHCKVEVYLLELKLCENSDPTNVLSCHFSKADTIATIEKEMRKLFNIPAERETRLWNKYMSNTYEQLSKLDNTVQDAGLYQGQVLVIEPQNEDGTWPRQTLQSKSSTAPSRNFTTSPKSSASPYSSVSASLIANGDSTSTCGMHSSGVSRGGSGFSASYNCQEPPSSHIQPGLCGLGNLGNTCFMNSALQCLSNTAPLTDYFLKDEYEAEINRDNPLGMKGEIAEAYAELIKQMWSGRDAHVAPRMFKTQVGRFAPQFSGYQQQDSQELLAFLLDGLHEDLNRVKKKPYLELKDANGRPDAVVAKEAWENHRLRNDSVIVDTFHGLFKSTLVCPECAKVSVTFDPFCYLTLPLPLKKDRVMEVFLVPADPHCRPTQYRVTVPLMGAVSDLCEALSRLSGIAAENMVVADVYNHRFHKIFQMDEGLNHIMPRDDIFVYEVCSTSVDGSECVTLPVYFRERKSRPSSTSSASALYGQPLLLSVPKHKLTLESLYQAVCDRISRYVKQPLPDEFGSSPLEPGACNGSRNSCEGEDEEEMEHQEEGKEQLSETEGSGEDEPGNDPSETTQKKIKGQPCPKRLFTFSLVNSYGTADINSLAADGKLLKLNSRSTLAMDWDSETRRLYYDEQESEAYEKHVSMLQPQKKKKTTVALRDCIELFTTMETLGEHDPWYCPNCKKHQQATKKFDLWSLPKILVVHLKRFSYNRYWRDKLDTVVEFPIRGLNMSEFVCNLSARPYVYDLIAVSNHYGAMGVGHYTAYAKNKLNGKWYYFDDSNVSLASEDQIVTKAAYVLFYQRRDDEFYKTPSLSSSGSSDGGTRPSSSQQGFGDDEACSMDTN
Method in brief: as §1

Measured: log2 ratio of Biotin-Ahx-Ub-VS probe labelling

Chain of USP34 (Q70CQ2 whole entry, the tested form may be a part): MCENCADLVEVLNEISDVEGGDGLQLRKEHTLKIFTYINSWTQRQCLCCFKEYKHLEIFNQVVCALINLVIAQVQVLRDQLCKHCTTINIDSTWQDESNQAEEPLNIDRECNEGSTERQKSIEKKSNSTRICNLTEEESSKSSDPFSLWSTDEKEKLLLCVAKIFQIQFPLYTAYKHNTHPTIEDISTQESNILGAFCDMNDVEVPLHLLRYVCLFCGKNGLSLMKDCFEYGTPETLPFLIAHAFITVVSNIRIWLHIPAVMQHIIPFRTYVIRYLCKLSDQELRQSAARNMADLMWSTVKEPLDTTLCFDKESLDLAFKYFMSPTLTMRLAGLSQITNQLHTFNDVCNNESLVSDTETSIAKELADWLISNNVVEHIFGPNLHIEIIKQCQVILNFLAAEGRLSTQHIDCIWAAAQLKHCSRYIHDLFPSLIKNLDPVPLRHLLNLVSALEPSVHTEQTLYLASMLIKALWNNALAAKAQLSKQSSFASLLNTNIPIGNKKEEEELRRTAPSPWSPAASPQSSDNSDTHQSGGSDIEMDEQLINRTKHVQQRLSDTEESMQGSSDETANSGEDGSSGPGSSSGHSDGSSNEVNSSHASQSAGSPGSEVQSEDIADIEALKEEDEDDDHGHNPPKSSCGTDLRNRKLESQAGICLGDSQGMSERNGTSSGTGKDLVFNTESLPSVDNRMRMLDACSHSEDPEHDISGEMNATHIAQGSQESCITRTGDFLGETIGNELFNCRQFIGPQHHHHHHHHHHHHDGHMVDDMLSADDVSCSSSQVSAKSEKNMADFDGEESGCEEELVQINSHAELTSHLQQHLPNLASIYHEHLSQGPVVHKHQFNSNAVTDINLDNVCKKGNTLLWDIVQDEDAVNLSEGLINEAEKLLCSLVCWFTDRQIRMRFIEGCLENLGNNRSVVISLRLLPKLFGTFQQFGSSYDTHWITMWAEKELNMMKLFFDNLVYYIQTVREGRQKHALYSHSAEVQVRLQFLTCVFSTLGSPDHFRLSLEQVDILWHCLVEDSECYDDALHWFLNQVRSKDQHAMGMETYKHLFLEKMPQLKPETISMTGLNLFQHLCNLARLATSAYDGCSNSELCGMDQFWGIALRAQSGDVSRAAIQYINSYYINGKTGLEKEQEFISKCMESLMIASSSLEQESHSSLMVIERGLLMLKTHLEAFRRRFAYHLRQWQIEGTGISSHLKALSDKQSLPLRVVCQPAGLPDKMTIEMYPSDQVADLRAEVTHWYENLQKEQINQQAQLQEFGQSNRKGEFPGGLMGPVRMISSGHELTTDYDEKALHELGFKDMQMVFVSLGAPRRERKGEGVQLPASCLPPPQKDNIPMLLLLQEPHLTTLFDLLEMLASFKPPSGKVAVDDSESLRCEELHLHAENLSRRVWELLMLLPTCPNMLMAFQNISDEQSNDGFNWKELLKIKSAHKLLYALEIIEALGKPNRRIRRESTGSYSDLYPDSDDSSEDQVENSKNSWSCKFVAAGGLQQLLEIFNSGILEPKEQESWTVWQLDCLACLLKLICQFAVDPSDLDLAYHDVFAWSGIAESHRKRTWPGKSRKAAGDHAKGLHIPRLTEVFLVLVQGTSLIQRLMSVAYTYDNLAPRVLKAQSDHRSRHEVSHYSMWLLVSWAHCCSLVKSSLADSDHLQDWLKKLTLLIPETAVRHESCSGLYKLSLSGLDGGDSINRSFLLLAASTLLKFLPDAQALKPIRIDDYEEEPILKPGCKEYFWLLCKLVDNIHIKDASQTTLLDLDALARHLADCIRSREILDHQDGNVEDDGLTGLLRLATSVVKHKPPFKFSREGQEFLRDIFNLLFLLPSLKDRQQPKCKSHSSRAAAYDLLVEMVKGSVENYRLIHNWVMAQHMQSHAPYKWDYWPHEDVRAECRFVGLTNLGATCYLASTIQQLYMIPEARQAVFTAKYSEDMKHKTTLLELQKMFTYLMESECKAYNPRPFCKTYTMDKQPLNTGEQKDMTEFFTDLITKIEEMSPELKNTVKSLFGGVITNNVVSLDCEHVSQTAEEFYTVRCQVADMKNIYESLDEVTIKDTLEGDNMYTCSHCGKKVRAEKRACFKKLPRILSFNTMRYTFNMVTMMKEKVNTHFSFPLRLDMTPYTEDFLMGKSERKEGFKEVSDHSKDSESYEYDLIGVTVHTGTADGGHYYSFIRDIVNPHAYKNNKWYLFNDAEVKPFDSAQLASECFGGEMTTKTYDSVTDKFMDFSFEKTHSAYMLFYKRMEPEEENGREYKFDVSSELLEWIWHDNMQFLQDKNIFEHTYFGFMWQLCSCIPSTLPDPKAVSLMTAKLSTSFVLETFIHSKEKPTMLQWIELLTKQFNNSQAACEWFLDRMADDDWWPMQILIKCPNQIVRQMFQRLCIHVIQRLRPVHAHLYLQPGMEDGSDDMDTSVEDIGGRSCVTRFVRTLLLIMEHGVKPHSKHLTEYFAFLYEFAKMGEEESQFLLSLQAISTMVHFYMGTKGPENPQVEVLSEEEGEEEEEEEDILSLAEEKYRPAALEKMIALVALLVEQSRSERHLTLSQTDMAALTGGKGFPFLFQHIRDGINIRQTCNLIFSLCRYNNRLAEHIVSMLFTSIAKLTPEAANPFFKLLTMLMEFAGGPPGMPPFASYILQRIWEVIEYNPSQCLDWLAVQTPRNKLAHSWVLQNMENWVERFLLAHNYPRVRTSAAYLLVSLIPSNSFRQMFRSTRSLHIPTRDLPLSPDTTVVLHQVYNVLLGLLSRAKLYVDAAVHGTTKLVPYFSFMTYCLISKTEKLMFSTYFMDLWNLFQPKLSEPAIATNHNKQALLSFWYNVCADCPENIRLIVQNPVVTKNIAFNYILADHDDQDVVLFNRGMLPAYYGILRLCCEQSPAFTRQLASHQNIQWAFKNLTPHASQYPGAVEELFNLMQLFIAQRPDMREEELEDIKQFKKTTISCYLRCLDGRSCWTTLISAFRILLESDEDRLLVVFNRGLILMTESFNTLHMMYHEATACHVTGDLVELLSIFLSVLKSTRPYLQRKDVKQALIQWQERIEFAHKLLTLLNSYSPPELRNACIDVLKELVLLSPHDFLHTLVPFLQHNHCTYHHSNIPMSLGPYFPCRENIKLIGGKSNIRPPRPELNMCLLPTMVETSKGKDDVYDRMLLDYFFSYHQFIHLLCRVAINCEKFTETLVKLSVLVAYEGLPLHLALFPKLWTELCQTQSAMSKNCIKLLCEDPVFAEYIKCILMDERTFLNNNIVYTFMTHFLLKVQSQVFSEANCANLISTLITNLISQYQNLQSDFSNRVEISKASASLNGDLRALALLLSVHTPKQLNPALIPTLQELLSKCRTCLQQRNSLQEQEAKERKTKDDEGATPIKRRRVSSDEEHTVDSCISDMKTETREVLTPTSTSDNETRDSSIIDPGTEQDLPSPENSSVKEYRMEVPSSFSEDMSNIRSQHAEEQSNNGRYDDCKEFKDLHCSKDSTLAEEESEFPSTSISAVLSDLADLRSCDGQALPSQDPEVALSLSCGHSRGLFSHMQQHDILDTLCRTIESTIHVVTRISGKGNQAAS

Cc1cnc2[nH]cc(CCNC(=O)CCl)c2c1
inactive: [1] -0.162 | [2] -0.31 | [3] 0.0877 | [4] 0.144 | [5] -0.338
